Drawing on PubChem BioAssay AID449762 (Southern Research Specialized Biocontainment Screening …, 2010), this text covers inhibition for 94 molecules.

The whole screen tested about 330,000 compounds, of which about 1,900 (0.58%) were called active. Another 4% or so got no clear call; they are omitted. These entries were drawn from the full list. Potency and affinity values are given separately. Values without a mark were called inactive. No stated cut-off is given here; in the data, inconclusive means inhibition above about 70% without an active follow-up result; inactive means below that.

This assay can be described thus: M. tuberculosis growth inhibition, HTS (AID 449762).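 Further: bacterial growth assessed after seven days of incubation.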 The following applies: M. tuberculosis H37Rv growth inhibition, 7H9 media; at 25 µM; hits give high values.
With `Cc1nnc(SCC(=O)N(Cc2ccccc2)C(C)(C)C)[nH]c1=O`, the inhibition (as a rule, the change of the read-out against control, counted positive when it falls) was 3.28%.
To `O=C1c2ccccc2C(=O)N1Cc1ccc2c(c1)OCO2` belongs 4.9%.
As to `CC(C(=O)NC1CCCC1)N1C(=O)c2cccc3cccc1c23` (centres undefined), the inhibition is -3.8%.
To `CCOC(=O)c1cnc(-n2nc(C)cc2C)nc1Nc1cccc(C(=O)O)c1` belongs 19.4%; to `CCOC(=O)c1cnc(-n2nc(C)cc2C)nc1Nc1ccc(O)cc1`, -2.03%.
In the case of `COc1ccc(CN2CCn3ncc(C(=O)Nc4cccc(C)c4)c3C2=O)cc1`, the inhibition is 3.51%.
To `COc1ccc(C(CNC(=O)C2CC2)N(C)C)cc1` (centres undefined) belongs -15.1%; to `CCSc1nnc(C)n1-c1ccc(C(=O)O)cc1`, -3.32%; to `CCc1ccc(OCC(=O)Nc2ccc(-c3nc4ccccc4o3)c(O)c2)cc1`, -3.85%.
Consider `O=C1c2ccc(-c3nc4ccccc4o3)cc2C(=O)N1Cc1cccnc1`, for which the inhibition was 6.12%.
The figure for `CC(C)NC(=O)c1ccc(-n2c(=S)[nH]c3ccccc3c2=O)cc1` is -2.47%; for `CCN(CC)S(=O)(=O)c1ccc(N2CCCC2)c(NC(=O)c2nn(C)c(=O)c3ccccc23)c1` it is -4.45%; for `CCN(CC)S(=O)(=O)c1ccc2[nH]cc(C(=O)NCCc3ccccc3)c(=O)c2c1` it is 4.1%.
Consider `CCN(CC)S(=O)(=O)c1ccc2[nH]cc(C(=O)NCCN3CCCCCC3)c(=O)c2c1`, for which the inhibition is -8.55%.
In the case of `CCN(C(=O)c1cc(Cl)ccc1OC)c1ccccc1`, the inhibition is -7.73%.
Take `CCOC(=O)C1=C(C)C(c2cccc(Oc3ccccc3)c2)NC(=S)N1` (centres undefined): the inhibition is 10.7%.
To `COc1ccc(-c2csc(NS(=O)(=O)c3ccc([N+](=O)[O-])cc3)n2)cc1` belongs 1.1%.
To `Cc1ccccc1-n1c2nc(=O)n(C)c(=O)c-2cc2ccccc21` belongs 0.96%; to `c1ccc(-c2nccc(-c3ccco3)n2)nc1`, 58.2%; to `Cc1ccc(-n2c3nc(=O)n(C)c(=O)c-3cc3ccccc32)cc1`, 10.4%.
In the case of `COc1ccc(-c2nc(-c3ccccn3)ncc2S(C)(=O)=O)cc1`, the inhibition is -1.3%.
As for `Cc1ccc(NC(=O)CSc2nc(=O)n(CCN3CCOCC3)c3c2CCCC3)cc1`, the inhibition was -2.61%.
For the molecule `CCCS(=O)(=O)N1CCC(C(=O)NCCc2ccccc2)CC1`, the inhibition was 4.73%.
The figure for `CCc1cc(/C(Cc2ccccn2)=N\O)c(O)cc1O` is -0.69%.
Consider `CCc1cc(C(=O)Cc2ccccn2)c(O)cc1O`, for which the inhibition is -1.89%.
The figure for `CC(/C=C/c1ccc(C)o1)=C\C(=O)O` is 8.65%.
To `CC(/C=C\c1ccccc1)=C/C(=O)O` belongs -1.86%.
For `N#CC(C(=O)O)=C1CCCC1`, the inhibition is -4.52%.
Consider `COc1ccc(COc2cc(-c3cccc(OC)c3)nc3ccc(NC(=O)c4ccc(N(C)C)cc4)cc23)cc1`, for which the inhibition is -16.9%.
To `COc1ccc(COc2cc(-c3cccc(OC)c3)nc3ccc(NC(=O)c4ccc(Cl)cc4)cc23)cc1` belongs 56.2%; to `O=C(NC1CCN(S(=O)(=O)c2ccccc2F)CC1)c1ccco1`, -8.86%.
Turning to `COc1cccc(NC(=O)CN(C)C(=O)C2CC3C=CC2C3)c1` (centres undefined), the inhibition is 0.94%.
The figure for `CCN(c1ccccc1)S(=O)(=O)c1ccc(Cl)c(NC(=O)CNCc2ccccc2OC)c1` is -4.74%.
Take `NS(=O)(=O)c1cccc(NC(=O)COc2ccc([N+](=O)[O-])cc2)c1`: the inhibition was -1.48%.
The figure for `O=C(NCc1ccc(F)cc1)C1(S(=O)(=O)c2ccc(Cl)cc2)CC1` is -0.39%; for `CN(C)c1ccc(C=C2C(=O)OC(C)(C(C)(C)C)OC2=O)cc1` (centres undefined) it is 0.2%; for `COc1ccccc1/C=C1\N=C(C(C)(C)C)OC1=O` it is 7.56%.
The figure for `CC(C)Cn1c(NCCN(C)C)nc2c1c(=O)[nH]c(=O)n2C` is -4.76%; for `CCNc1nc2c(c(=O)[nH]c(=O)n2C)n1CC(C)C` it is -9.92%; for `Cc1c(Cl)cccc1NC(=O)CSc1nnnn1C` it is 1.96%.
The figure for `COc1ccc(C(CCNCc2ccc(N(C)C)cc2)C(C)C)cc1` (centres undefined) is 10.7%; for `CC(C)Oc1ccc(C(CCNCc2ccc(O)cc2)c2ccccc2)cc1` (centres undefined) it is 62.7%.
Take `CSc1ccc(CCNC(=O)c2cc(C)nn2-c2ccccc2)cc1`: the inhibition is 3.36%.
Take `COc1ccc(NC(=O)CCNC(=O)c2ccccc2)cc1S(N)(=O)=O`: the inhibition is -4.86%.
With `COC(=O)c1ccc(COC(=O)c2cc3ccccc3oc2=O)cc1`, the inhibition was 15.8%.
With `CC(=O)c1ccc(COC(=O)c2cc3ccccc3oc2=O)cc1`, the inhibition was 13.6%.
To `CCOC(=O)c1cc2ccc(OC)cc2oc1=O` belongs 14%.
Turning to `CCOC(=O)c1cc2c(ccc3ccccc32)oc1=O`, the inhibition was 52.8%.
With `O=C(/C=C/c1ccccc1)N1c2ccccc2Sc2ccc(C(F)(F)F)cc21`, the inhibition was 25.3%.
The figure for `COc1cccc(-n2c(CN3CCN(c4ccccn4)CC3)nc3ccc([N+](=O)[O-])cc3c2=O)c1` is -0.01%; for `COc1ccc(NC(=O)CSc2nc3c(c(=O)n2-c2ccc(C)cc2)SCC3)c(OC)c1` it is -1.52%.
The figure for `Cc1ccccc1C(=O)NCCCNC(=O)c1cnccn1` is 4.01%; for `COc1ccc(CCNC(=O)CNS(=O)(=O)c2cccs2)cc1OC` it is -11.3%.
As for `CCOc1ccc(S(=O)(=O)NC(Cc2cnc[nH]2)C(=O)O)cc1` (centres undefined), the inhibition was -6.37%.
For `C=CC(=O)Nc1cccc(Oc2ncnc3[nH]cc(-c4cnc5ccccc5c4)c23)c1`, the inhibition was 1.76%.
To `CC(=O)Nc1cccc(OCC(=O)Nc2ccc(F)cc2)c1` belongs -11.2%.
To `Cc1ccc(NC(=O)COC(=O)Cn2cnc3ccccc32)c(C)c1` belongs 5.43%; to `O=[N+]([O-])/C=C/c1cn(Cc2ccc(Cl)cc2)c2ccccc12`, 3.28%.
The figure for `Cc1cccc(Cn2cc(/C=C/[N+](=O)[O-])c3ccccc32)c1` is -0.16%.
`COc1cc(CN(CC2CCCO2)C(=O)c2cccs2)cc(OC)c1OC` (centres undefined): the inhibition was 1.89%.
To `COc1ccc(COC(=O)C2CC(=O)N(Cc3ccc(C)cc3)C2)cc1` (centres undefined) belongs 16.4%.
To `CC(C)Oc1ccc(N2CC(C(=O)Nc3ccccn3)CC2=O)cc1` (centres undefined) belongs 10.3%.
The figure for `O=C(OCc1ccccc1Cl)C1CC(=O)N(Cc2ccco2)C1` (centres undefined) is 5.47%; for `CCOc1ccc(N2CC(C(=O)Nc3ccccn3)CC2=O)cc1` (centres undefined) it is 12.2%; for `NC(=O)C1CC(=O)N(c2ccc(OCc3ccccc3Cl)cc2)C1` (centres undefined) it is 7.94%.
For `O=C(O)C1CC(=O)N(c2ccc(OCc3ccccc3Cl)cc2)C1` (centres undefined), the inhibition was 35.8%.
Take `O=C(COC(=O)c1ccc(Cl)nc1)NNC(=O)c1ccc(Cl)cc1`: the inhibition is 5.61%.
The figure for `O=C(NCCC1=CCCCC1)c1cc(S(=O)(=O)N2CCOCC2)c(Cl)cc1Cl` is 2.93%; for `CCc1ccccc1N(CC(=O)NCC1CCCO1)C(=O)CCC(=O)Nc1cc(C)on1` (centres undefined) it is -3.22%; for `COc1ccc(OC)c(S(=O)(=O)N2CCC(C(=O)Nc3cc(C)ccc3C)CC2)c1` it is -10.6%.
The figure for `Cc1ccccc1C1C(C#N)=C2N=C(N)c3ccccc3N2C2=C1C(=O)CCC2` (centres undefined) is 6.31%.
Consider `CCOC(=O)/C(=N\Nc1ccccc1)c1csc(Nc2ccc(C)cc2)n1`, for which the inhibition was 7.86%.
Turning to `CCOC(=O)/C(=N\Nc1ccc(C(C)=O)cc1)c1csc(Nc2ccccc2)n1`, the inhibition was -1.99%.
For the molecule `Cc1ccc(NC(=O)CN(C)C(=O)c2ccc3[nH]c4c(c3c2)CC(C)CC4)cc1` (centres undefined), the inhibition was -5.07%.
For the molecule `O=C(c1ccccc1)c1ccc(COC(=O)c2cnccn2)cc1`, the inhibition was 18%.
On to `O=C(OCc1ccc(Cl)cc1)c1cnccn1`, for which the inhibition was 31.1%.
For the molecule `COC(=O)CN(c1cccc(OC)c1)S(C)(=O)=O`, the inhibition was 1.45%.
To `CCOC(=O)c1sc2ncnc(NCc3ccco3)c2c1C` belongs 0.46%; to `CN(C)C(CNc1ncnc2sccc12)c1cccs1` (centres undefined), -3.95%.
For `NC(=O)c1ccsc1NC(=O)COC(=O)Cc1c[nH]c2ccccc12`, the inhibition was 2.86%.
As to `COc1ccc(/C=C2/SC(=O)N(CCNC(=O)CC(NC(C)=O)c3ccccc3)C2=O)cc1` (centres undefined), the inhibition is -1.58%.
The figure for `Cc1ccc(NC(=O)Cc2ccc(Cl)cc2)nc1` is 11.2%.
On to `Cc1ccc(CC(=O)Nc2ccc(Cl)cn2)cc1`, for which the inhibition was 3.62%.
For `O=C(c1ccc(Cl)cc1)N1N=CCC1(O)c1ccc(Cl)cc1` (centres undefined), the inhibition is 2.13%.
The figure for `C[C@H](NC(=O)c1[nH]cnc1C(=O)Nc1ccon1)c1ccccc1` is -0.305%.
Take `O=C(OCC(=O)N1CCN(C(=O)c2ccco2)CC1)c1cc(-c2ccco2)nc2ccccc12`: the inhibition is 6.06%.
The figure for `O=C(OCC(=O)N1CCN(C(=O)c2ccco2)CC1)c1cc(-c2ccc(Cl)c(Cl)c2Cl)nc2ccccc12` is 4.98%; for `COc1ccc(CN(C)C(=O)C(Cc2ccccc2)NC(=O)c2ccccc2)c(OC)c1` (centres undefined) it is 0.87%; for `COc1cc(CN2CCC(n3nccc3NC(=O)CCCc3ccccc3)CC2)ccc1F` it is -1.97%.
In the case of `CC1CCC/C(=N\NC(=O)Nc2ccccc2)C1` (centres undefined), the inhibition is -3.97%.
To `CCC(C)(C)C1CCC(=NNC(=S)Nc2ccccc2)CC1` (centres undefined) belongs 6.86%; to `CCN(CC(=O)NCc1ccc(Cl)cc1)C(=O)c1ccc(S(=O)(=O)N(C)C)cc1`, -8.9%; to `N=C1N(/N=C/c2ccccc2)C(=Nc2ccccc2)C(=S)N1c1ccccc1`, -15.3%.
The figure for `Cc1ccc(N=C2C(=S)N(c3ccc(C)cc3)C(=N)N2/N=C/c2ccc(Cl)cc2)cc1` is -4.74%.
